Hits are enriched below; roughly 0.97% of the tested compounds scored in any of these assays.
LAP4 TOR yeast = modulators of TOR pathway LAP4-GFP in S. cerevisiae. hit rate 0.34% among 320,000. GFP response vs DMSO, % at 10 µM. S. cerevisiae LAP4-GFP multiplex, flow cytometry GFP, 3 h; median GFP as percent of DMSO wells. AID 2023;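 active = GFP response vs DMSO above a set limit, about the screen mean plus 3 SD, cut at about 150% in these data; inconclusive = under 70 cell events counted for the yeast strain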
RPL19A-GFP yeast = alters RPL19A-GFP fluorescence in TOR pathway yeast screen. S. cerevisiae RPL19A-GFP strain, flow cytometry, 3 h; stronger effect = lower value. percent response vs DMSO, % at 10 µM. hit rate 0.3% among 330,000. AID 2025;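 active = percent response vs DMSO below 50%; inconclusive = fewer than 70 events counted for the yeast strain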;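 note: median channel GFP fluorescence of the barcoded RPL19A-GFP strain; ratio of sample median GFP to plate DMSO average so 100% = DMSO; lower means less RPL19A-GFP as with rapamycin TOR inhibition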
JMJD2C inh = blocks human GASC-1 demethylase activity | Q9H3R0 | GST-JMJD2C(1-420) H3K9me3 demethylation, DELFIA europium | hit rate 0.069% among 330,000 | inhibition, % at 2.35 µM;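 active = more than half of a compound's replicate wells show inhibition beyond 50%, single wells judged on their own value; inconclusive = some, but no more than half, of replicates pass 50% inhibition; inactive = no replicate passes 50% inhibition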;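 note: signal counts dimethyl H3K9 product captured on neutravidin plate; 0% = median of DMSO wells and 100% = 0.3 times that DMSO median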
Target sequence (Q9H3R0 1-420 limits assumed): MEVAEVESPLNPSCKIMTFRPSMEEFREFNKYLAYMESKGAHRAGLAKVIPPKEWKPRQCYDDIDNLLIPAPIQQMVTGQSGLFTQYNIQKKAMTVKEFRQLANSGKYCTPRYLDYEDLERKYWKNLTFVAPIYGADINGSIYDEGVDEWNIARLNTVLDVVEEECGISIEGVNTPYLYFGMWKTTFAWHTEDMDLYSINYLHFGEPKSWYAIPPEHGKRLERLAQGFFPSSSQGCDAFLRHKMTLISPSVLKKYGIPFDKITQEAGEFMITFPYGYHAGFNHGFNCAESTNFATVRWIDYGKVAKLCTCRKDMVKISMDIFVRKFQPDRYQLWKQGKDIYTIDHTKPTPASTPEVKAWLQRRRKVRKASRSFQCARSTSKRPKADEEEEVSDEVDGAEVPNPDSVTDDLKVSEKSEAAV
MEP2-GFP yeast = alters MEP2-GFP fluorescence in TOR pathway yeast screen; S. cerevisiae MEP2-GFP strain, flow cytometry GFP, 3 h; 100% = DMSO control level; GFP response vs DMSO, % at 10 µM; hit rate 0.51% among 330,000; AID 2016;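 active = GFP response versus DMSO above a set limit, roughly screen mean plus 3 SD, cut at about 180% in these data; inconclusive = fewer than 70 cells counted for a yeast strain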;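 note: median GFP fluorescence of the barcode-gated MEP2-GFP cells per well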
CIT2-GFP yeast = modulators of TOR pathway CIT2-GFP in S. cerevisiae. S. cerevisiae CIT2-GFP strain, flow cytometry, 3 h; 100 means same as DMSO wells. hit rate 0.065% among 320,000. GFP response vs DMSO, % at 10 µM;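 active = GFP response relative to DMSO above a set limit, near the screen mean plus 3 SD, cut at about 150% in these data; inconclusive = Fewer than 70 cells measured for a yeast strain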;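 note: ratio of well median GFP fluorescence to mean of DMSO wells on the plate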
AGP1 TOR yeast = modulators of TOR pathway AGP1-GFP in S. cerevisiae; hit rate 0.02% among 320,000; S. cerevisiae AGP1-GFP multiplex flow cytometry, 3 h; GFP as percent of DMSO wells; GFP response vs DMSO, % at 10 µM;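 active = GFP response relative to DMSO above a set limit, near screen average plus 3 SD, cut at about 150% in these data; inconclusive = fewer than 70 cells counted for the yeast strain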;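 note: median GFP channel fluorescence of the gated AGP1 strain per well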
Numbers without * were called inactive; ? = inconclusive; . = no result shown; [ ] = remark or other dose.

SMILES | LAP4 TOR yeast | RPL19A-GFP yeast | JMJD2C inh | MEP2-GFP yeast | CIT2-GFP yeast | AGP1 TOR yeast
O=C(O)CCC(=O)OCC1CCCCC1 | 172* | 109 | 0 | 96 | 101 | 83
O=C1CC(C(=O)N2CCc3ccccc32)CN1c1ccccc1 (centres undefined) | 113 | 100 | -15 | 110 | 96 | 97
COc1ccc(CNC(=O)c2ccccc2NC(=O)C2=CSCCO2)c(OC)c1 | 121 | 107 | 6 | 108 | 111 | 121
O=C(C(O)c1ccccc1)N1N=C(c2ccccc2)CC1(O)C(F)(F)F (centres undefined) | 94 | 100 | 2 | 97 | 93 | 99
O=C(O)CCN1CCN(S(=O)(=O)c2ccc3ccccc3c2)CC1 | 93 | 103 | 6 | 104 | 102 | 105
CCCc1nnc(SCC(=O)Nc2ccc(NC(C)=O)cc2)n1-n1cccc1 | 89 | 93 | -46 | 100 | 96 | 93
COc1cccc(OCC(=O)N2CCCc3ccccc32)c1 | 144 | 86 | 10 | 222* | 103 | 121
CCCNc1nc2nc3ccccn3c(=O)c2cc1C(=O)NCCN1CCOCC1 | 97 | ? | -40 | 220*[may fluoresce red and violet] | ? | ?
Cc1cc(C)nc(NCc2ccc(Cl)cc2)n1 | 88 | 101 | 68* | 102 | 107 | 95
COc1cccc2c1Oc1ncccc1N(C(=O)CCC(=O)NCc1ccccc1F)C2 | 110 | 113 | -6 | 118 | 118 | 104
O=C(C1CC(=O)N(c2ccc3c(c2)OCCO3)C1)N1CCCC(C(F)(F)F)C1 (centres undefined) | 103 | 97 | 5 | 99 | 98 | 103
Cc1ccc(C2OC34CCCCCC3C(C#N)(C(=N)O4)C2(C#N)C#N)cc1 (centres undefined) | 104 | 57 | -20 | 197*[may fluoresce violet] | ? | ?
Clc1ccccc1Nc1nc(-c2cccnc2)cs1 | 82 | 43*[may fluoresce violet] | 9 | 210*[may fluoresce violet] | ? | ?
Cc1ccc(C(=O)Nc2nc(-c3ccccn3)cs2)s1 | 108 | 110 | 6 | 110 | 109 | 112
NC(=O)C1CCN(c2cc(Cl)ccc2[N+](=O)[O-])CC1 | . | 41*[may fluoresce violet] | 3 | ? | . | .
COCCNC(=O)c1c(N)n(-c2ccccc2)c2nc3ccccc3nc12 | 107 | 101 | -15 | 104 | 92 | 96
COc1ccc(C(=O)/C(=C/O)N=Nc2ccc(F)cc2)cc1 | 172* | 94 | -35 | 99 | 77 | 96
CNC[C@@H]1Oc2c(NC(=O)Nc3ccccc3)cccc2C(=O)N([C@@H](C)CO)C[C@H]1C | . | . | 51* | . | . | .
CCOc1cc(/C=C2\C(=N)N3N=C(S(=O)(=O)CC)SC3=NC2=O)ccc1OC(=O)c1ccco1 | 79 | 47* | 11 | 129 | 92 | 28
Cc1noc(C)c1NC(=O)N(C)C[C@@H]1Oc2ccc(NC(=O)C3CCCCC3)cc2C(=O)N([C@@H](C)CO)C[C@H]1C | 95 | 98 | -3 | 95 | 90 | 91
CCCCN(CCCNC(=O)C1CCN(C(=O)c2cc3sccc3n2C)CC1)Cc1ccccc1 | 94 | 96 | 57 | 95 | 108 | 97
C=Cc1ccc(CSc2cc(C)nc3nc(C)nn23)cc1 | 118 | 94 | 2 | 103 | 96 | 101
Cc1ccccc1N1C(=O)c2sc3nc4c(c(=O)n3c2C1=O)CCC4 | 161* | 94 | 7 | 93 | 86 | 86
O=C(O)c1cc(-c2cccc3ccccc23)nc2ccccc12 | 95 | 107 | 26 | 105 | 108 | 101
COC(=O)[C@]12C(=O)NC[C@H](CN1c1ccc(Cl)c(C)c1)N2C | 99 | 95 | 14 | 92 | 83 | 97
COc1ccc(C2C=C(c3ccccc3)Nc3nc(CCCO)nn32)cc1 (centres undefined) | 92 | 44*[may fluoresce violet] | 1 | 576*[may fluoresce violet] | ? | ?
CCN1C/C(=C/c2cccs2)c2nc3ccccc3c(C(=O)O)c2C1 | 104 | 92 | 7 | 149 | 95 | 97

Screening results (PubChem)
